The text below walks through data of PubChem BioAssay.

Activity calls are given as the source filed them.

The nature of assay [1]: compounds binding Alexa647 anti-His antibody – biochemical, small-molecule microarray, 635 nm fluorescence, artefact control for SMM control protein annotation, primary screen (AID 1128).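 Further: score merges feature fluorescence with signal-to-noise for each printed compound spot.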 Conditions: higher = more signal.
Assay [2] deals with Human papillomavirus type 1a E7 protein (residues 1-88). Put plainly: HPV1a E7 small-molecule binders, primary screen, biochemical, small-molecule microarray, residues 1-88, 635 nm (AID 1129). Conditions: small-molecule microarray binding, fluorescence 635 nm; higher = more signal.
Assay [3] concerns the target Focal adhesion kinase 1 (Homo sapiens) (UniProt Q05397). The assay is described as follows: PTK2 protein binding on printed compound slides – biochemical, small-molecule microarray, 635/667 nm fluorescence, BSA, DTT, primary screen (AID 1130).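 Further: composite of spot emission at 667 nm and signal to noise over triplicate slides.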 Conditions: 635 nm fluorescence, higher = more signal.
Assay [4] relates to Fibrinogen (Alexa647-labelled). The assay is described as follows: Alexa647-fibrinogen binding to printed small molecules – biochemical, small-molecule microarray, 635/667 nm fluorescence, artefact control for SMM control-protein annotation, profiling panel (AID 1131).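 Further: z-score merges 667 nm fluorescence with per-spot signal-to-noise over triplicate slides.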 Conditions: fibrinogen-A647 binding fluorescence, higher = more signal.
Assay [5] addresses Follistatin (Homo sapiens) (UniProt P19883). The assay is described as follows: FST protein binding to printed compounds – biochemical, small-molecule microarray, 635/667 nm fluorescence, primary screen (AID 1132). Conditions: 635 nm fluorescence, higher = more signal.
The target of assay [6] is Fibroblast growth factor 2 (Homo sapiens) (UniProt P09038). Put plainly: basic fibroblast growth factor binding to printed compounds – biochemical, small-molecule microarray, 635/667 nm fluorescence, primary screen (AID 1133). Conditions: FGF2, fluorescence 635/667, higher = more signal.
Chain of Fibroblast growth factor 2 (Homo sapiens) (P09038 whole entry, looked up): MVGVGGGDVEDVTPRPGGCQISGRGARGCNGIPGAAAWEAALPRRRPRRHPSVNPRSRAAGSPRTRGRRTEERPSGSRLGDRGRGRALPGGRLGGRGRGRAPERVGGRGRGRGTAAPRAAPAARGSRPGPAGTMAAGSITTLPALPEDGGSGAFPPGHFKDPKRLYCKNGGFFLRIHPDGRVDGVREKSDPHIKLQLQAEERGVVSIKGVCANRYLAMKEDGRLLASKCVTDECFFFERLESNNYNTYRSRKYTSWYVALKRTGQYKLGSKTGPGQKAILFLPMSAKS
The nature of assay [7]: JC-1 mitochondrial potential readout, lung cancer cells – cell-based, A549, JC-1 fluorescence, basal, 24 h, 100 nL, profiling panel (AID 1138).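 Further: A549 lung adenocarcinoma cells under basal conditions with no added stimulus; test concentration not given here.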 Conditions: higher = more signal.
A further assay relates to Lefty1. Put plainly: Lefty1 protein binding to printed compounds – biochemical, small-molecule microarray, 635/667 nm fluorescence, primary screen (AID 1139). Conditions: fluorescence 635/667, higher = more signal.
Assay [8] has as its system wheat germ agglutinin (Triticum aestivum), Alexa647-labelled. The assay is described as follows: Alexa647-WGA lectin binding to printed small molecules – biochemical, small-molecule microarray, 635/667 nm fluorescence, artefact control for SMM control-protein annotation, profiling panel (AID 1140).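 Further: score merges 667 nm feature emission with signal to noise over triplicate slides.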 Conditions: WGA-A647 binding, 635 nm fluorescence, higher = more signal.
Assay [9] concerns the target Luciferin 4-monooxygenase (Photinus pyralis) (UniProt P08659). The assay is described as follows: inhibition of purified Photinus pyralis luciferase – biochemical, luminescence, purified enzyme, 2006 set, primary screen (AID 1141).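 Further: cell-free assay with purified firefly luciferase at 100 ng per well in PBS; test concentration not given here.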 Conditions: purified firefly luciferase, SteadyGlo luminescence, 30 min; higher = more signal, called active from +8 up or from −8 down.
Assay [10] deals with Wnt5a (protein binding on small-molecule microarray). The assay is described as follows: small molecules binding Wnt5a protein – biophysical, small-molecule microarray, 635/667 nm fluorescence, primary screen (AID 1142).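 Further: fluorescence read at 667 nm with signal to noise per printed feature.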 Conditions: 635 nm fluorescence, higher = more signal.
The nature of assay [11]: ATP-based viability of Huh7 replicon cells – cell-based, CellTiter-Glo luminescence, basal, 48 h, cytotoxicity control for HCV replication inhibitor project, primary screen (AID 1143).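 Further: Huh7 hepatoma cells carrying a hepatitis C replication reporter with no stimulus; test concentration not given here.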 Conditions: higher = more signal, called active from +8 up or from −8 down. In general terms: Replicon systems follow genome replication, usually without infectious particles.
Assay [12] in a line: basal CRE-LacZ reporter activity in PC12 – cell-based, unstimulated, primary screen (AID 1145). Conditions: no forskolin, luminescence, 4.5 h, higher = more signal, called active from +8 up or from −8 down.
Assay [13] is described as follows: forskolin-driven CRE-LacZ activity in PC12 – cell-based, CRE-LacZ reporter, forskolin-stimulated, primary screen (AID 1146).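 Further: PC12 cells with 6xCRE LacZ reporter stimulated by forskolin 10 µM; beta-galactosidase reporter signal reflecting CREB driven transcription.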 Conditions: luminescence, 4.5 h, higher = more signal, called active from +8 up or from −8 down.
Assay [14] has as its target Streptavidin (Streptomyces avidinii) (UniProt P22629). Put plainly: compounds binding control protein streptavidin – biophysical, small-molecule microarray, 635/667 nm fluorescence, artefact control for SMM compound annotation, primary screen (AID 1147).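 Further: signal reflects streptavidin binding to arrayed compounds as a control protein.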 Conditions: higher = more signal.
Assay [15] can be described thus: probe aInhba binding on compound microarray – biochemical, small-molecule microarray, 635/667 nm fluorescence, primary screen (AID 1148).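 Further: score merges 667nm spot fluorescence with signal-to-noise for antibody binding to printed compounds.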 Conditions: higher = more signal.
For assay [16], the target named is Torsin-1A (Homo sapiens) (UniProt O14656). Put plainly: TOR1A wild-type binding on microarray – cell lysate, small-molecule microarray, lysate, 635/667 nm, primary screen (AID 1149). Conditions: COS7 hTOR1A-WT lysate, 635 nm fluorescence, higher = more signal.
Chain of Torsin-1A (Homo sapiens) (O14656 whole entry, looked up): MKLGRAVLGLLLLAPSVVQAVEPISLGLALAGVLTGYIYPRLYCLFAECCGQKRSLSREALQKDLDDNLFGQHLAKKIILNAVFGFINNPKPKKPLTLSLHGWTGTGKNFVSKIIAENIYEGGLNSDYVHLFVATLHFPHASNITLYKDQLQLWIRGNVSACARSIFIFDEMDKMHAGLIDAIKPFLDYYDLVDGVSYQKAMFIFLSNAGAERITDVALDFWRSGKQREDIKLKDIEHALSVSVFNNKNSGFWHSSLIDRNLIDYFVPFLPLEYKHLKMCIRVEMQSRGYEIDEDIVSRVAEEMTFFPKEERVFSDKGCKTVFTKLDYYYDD
The target is the same in assay [17]. Put plainly: torsin A mutant lysate binding on microarrays – cell lysate, small-molecule microarray, COS7 lysate, 635/667 nm fluorescence, primary screen (AID 1150).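 Further: score pools 667 nm emission and signal to noise measuring lysate protein binding.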 Conditions: COS7 hTOR1A mutant lysate, 635 nm fluorescence, higher = more signal.
The test system of assay [18] is Sonic hedgehog protein (Shh). Put plainly: Sonic hedgehog microarray binding compounds – biochemical, small-molecule microarray, 635/667 nm fluorescence, primary screen (AID 1151).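 Further: Shh protein binding to compounds spotted on small-molecule microarray slides; score combines spot fluorescence intensity with signal-to-noise across triplicate slides.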 Conditions: 635 nm fluorescence, higher = more signal.

Chain of Focal adhesion kinase 1 (Homo sapiens) (Q05397 whole entry, looked up): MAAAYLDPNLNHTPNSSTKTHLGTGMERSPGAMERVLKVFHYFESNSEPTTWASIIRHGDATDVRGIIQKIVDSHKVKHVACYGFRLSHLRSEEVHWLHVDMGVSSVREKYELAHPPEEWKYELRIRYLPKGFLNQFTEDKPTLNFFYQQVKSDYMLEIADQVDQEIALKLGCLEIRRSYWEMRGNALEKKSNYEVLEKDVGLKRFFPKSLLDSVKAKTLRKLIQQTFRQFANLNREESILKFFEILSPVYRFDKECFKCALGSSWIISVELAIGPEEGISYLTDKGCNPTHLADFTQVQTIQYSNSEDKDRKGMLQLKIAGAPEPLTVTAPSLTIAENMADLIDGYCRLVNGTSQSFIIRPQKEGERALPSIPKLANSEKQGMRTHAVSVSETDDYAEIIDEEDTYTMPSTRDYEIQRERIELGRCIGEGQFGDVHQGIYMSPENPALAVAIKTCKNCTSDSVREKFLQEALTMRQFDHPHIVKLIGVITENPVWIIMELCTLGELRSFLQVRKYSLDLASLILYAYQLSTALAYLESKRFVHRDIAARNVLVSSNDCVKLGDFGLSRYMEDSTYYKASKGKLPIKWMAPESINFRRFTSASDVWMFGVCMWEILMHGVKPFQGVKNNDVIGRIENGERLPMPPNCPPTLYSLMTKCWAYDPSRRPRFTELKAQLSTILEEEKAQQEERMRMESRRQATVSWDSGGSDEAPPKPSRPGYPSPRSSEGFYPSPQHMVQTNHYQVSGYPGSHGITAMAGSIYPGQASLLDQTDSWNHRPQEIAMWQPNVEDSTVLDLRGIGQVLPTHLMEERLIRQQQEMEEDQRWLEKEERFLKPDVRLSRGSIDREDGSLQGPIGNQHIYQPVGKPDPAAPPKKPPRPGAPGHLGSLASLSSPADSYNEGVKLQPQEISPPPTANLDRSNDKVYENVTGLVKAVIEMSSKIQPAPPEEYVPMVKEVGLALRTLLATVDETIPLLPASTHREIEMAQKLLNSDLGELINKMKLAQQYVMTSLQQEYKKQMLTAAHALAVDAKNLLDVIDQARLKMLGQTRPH
Chain of Follistatin (Homo sapiens) (P19883 whole entry, looked up): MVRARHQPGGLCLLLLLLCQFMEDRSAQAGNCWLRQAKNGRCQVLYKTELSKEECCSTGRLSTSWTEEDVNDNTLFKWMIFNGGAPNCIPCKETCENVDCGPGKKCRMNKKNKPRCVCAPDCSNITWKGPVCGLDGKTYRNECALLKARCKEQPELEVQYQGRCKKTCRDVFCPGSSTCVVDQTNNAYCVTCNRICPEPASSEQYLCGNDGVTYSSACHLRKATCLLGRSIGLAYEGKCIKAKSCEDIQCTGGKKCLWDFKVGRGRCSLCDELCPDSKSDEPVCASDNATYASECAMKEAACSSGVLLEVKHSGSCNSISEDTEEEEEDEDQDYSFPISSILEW
Chain of Streptavidin (Streptomyces avidinii) (P22629 whole entry, looked up): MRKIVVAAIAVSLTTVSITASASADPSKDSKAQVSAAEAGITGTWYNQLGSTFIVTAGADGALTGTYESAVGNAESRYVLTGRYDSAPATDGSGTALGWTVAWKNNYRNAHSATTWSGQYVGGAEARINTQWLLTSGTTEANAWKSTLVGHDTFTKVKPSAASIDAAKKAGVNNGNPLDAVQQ
Chain of Luciferin 4-monooxygenase (Photinus pyralis) (P08659 whole entry, looked up): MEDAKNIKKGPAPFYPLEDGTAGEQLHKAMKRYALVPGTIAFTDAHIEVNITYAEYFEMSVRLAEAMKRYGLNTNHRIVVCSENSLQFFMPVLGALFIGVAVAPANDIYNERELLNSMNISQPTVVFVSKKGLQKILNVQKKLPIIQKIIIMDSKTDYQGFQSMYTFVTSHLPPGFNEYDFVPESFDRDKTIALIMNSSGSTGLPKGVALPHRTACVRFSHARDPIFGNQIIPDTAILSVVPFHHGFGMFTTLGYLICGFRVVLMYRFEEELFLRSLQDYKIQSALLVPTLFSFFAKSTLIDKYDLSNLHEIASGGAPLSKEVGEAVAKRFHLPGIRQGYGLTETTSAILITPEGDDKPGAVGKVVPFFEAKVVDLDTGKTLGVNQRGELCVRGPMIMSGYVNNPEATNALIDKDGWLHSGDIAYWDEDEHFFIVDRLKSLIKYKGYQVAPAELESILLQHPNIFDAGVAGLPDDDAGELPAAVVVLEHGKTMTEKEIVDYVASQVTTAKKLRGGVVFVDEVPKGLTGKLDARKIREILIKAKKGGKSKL

`Cc1ccc(N2C(=O)c3ccccc3[C@@H](C(=O)NCc3ccccc3)[C@@H]2c2ccc(CO)cc2)nc1`: the composite z-score in assay [1] was -0.841; in [2], -1.26; in assay [3] it was -0.289; in assay [4] it was -1.15; in assay [5], 1.33; in assay [6], 0.0049. The composite z-score in the assay on Lefty1 is -0.114; in assay [8], -1.19; in [10], 0.0687; in assay [14] it was -0.524; in assay [15] it was 0.0028; with Torsin-1A (Homo sapiens) [16], 0.628. Also, the composite z-score with Torsin-1A (Homo sapiens) [17] was 0.276; in [18], 0.311. Moreover, the z-score was 1.35 in assay [7]; -0.635 (inactive) in assay [9]; -1.54 (inactive) in assay [11]; -0.0888 (inactive) in assay [12]; -1.02 (inactive) in assay [13].
Consider `C=CC[C@]1(C(=O)OC)N=C(c2ccc(OCCCO)cc2)O[C@H]1c1ccccc1CN=[N+]=[N-]`, for which the composite z-score was 1.39 in assay [1]; 0.731 in assay [2]; 0.5 in assay [3]; -0.268 in [4]; 0.286 in [5]; 0.172 in [6]. Further, the composite z-score in the assay with Lefty1 is -0.525; in assay [8] it was 0.605; in [10], 0.832; in [14], -1.12; in [15], 0.0232; with Torsin-1A (Homo sapiens) [16], 0.101. Further, the composite z-score was -0.0021 in the assay with Torsin-1A (Homo sapiens) [17] and 0.0034 in assay [18]. The z-score in [7] was 1.22; in assay [9], -4.54 (inactive); in assay [11], -3.72 (inactive); in assay [12], 5.1 (inactive); in [13], -0.911 (inactive).
`CO[C@H]1COC(=O)[C@@H](C)COC(=O)[C@H](Cc2ccccc2)NC(=O)CC=C[C@H]1C`: the composite z-score in assay [1] was -1.35; in assay [2], -0.0007; in assay [3] it was -0.62; in assay [4] it was 0.177; in assay [5] it was 0.932; in assay [6], 0.771. Further, the composite z-score in the assay on Lefty1 was 1.27; in assay [8], -0.457; in assay [10] it was -0.0116; in [14] it was -0.666; in assay [15], -0.0889; with Torsin-1A (Homo sapiens) [16], 0.268. Also, the composite z-score in the assay with Torsin-1A (Homo sapiens) [17] is 0.0916; in [18] it was 1.85. Moreover, the z-score was 1.04 in assay [7]; -0.897 (inactive) in [9]; -0.317 (inactive) in assay [11]; 0.432 (inactive) in assay [12]; -0.968 (inactive) in assay [13].
In the case of `CC(=O)NCCCC[C@@H]1NC(=O)[C@@H]2C[C@H](C(=O)NCCCCCCN(C)C)[C@H](c3ccc(O)cc3)N2C1=O`, the composite z-score in [1] turned out to be 2.82; in assay [2], 1.26; in assay [3], 0.383; in assay [4] it was 0.53; in assay [5], 1.34; in assay [6], 1.56. For the same compound, the composite z-score in the assay on Lefty1 came out at 1.58; in assay [8], 1.25; in assay [10] it was 0.336; in assay [14] it was 1.24; in [15] it was 0.982; with Torsin-1A (Homo sapiens) [16] it was 1.49. Also, the composite z-score is 1.52 in the assay with Torsin-1A (Homo sapiens) [17] and 1.43 in [18]. The z-score in assay [7] was 0.543; in assay [9], -0.916 (inactive); in [11], -0.849 (inactive); in [12] it was 0.0043 (inactive); in assay [13], -1.19 (inactive).
Consider `CO[C@@H]1COC(=O)CC=C[C@H](C)COC(=O)[C@H](Cc2ccccc2)NC(=O)CC=C[C@H]1C`, for which the composite z-score in [1] was 0.236; in assay [2], -1.13; in assay [3] it was -0.389; in [4] it was -0.811; in assay [5], 0.997; in [6], 1.38. Besides, the composite z-score was 1.54 in the assay on Lefty1; -1.61 in [8]; -0.108 in [10]; -0.457 in [14]; -0.438 in assay [15]; 1.46 with Torsin-1A (Homo sapiens) [16]. For the same compound, the composite z-score with Torsin-1A (Homo sapiens) [17] stood at 0.793; in [18], 1.73. For the same compound, the z-score was 1.5 in assay [7]; -0.964 (inactive) in [9]; -0.87 (inactive) in assay [11]; -0.202 (inactive) in assay [12]; -1.63 (inactive) in assay [13].
Consider `O=C1c2ccccc2[C@](Cc2ccccc2I)(C(=O)O)[C@H](c2ccc(CO)cc2)N1C1CCCCC1`, for which the composite z-score in [1] turned out to be 1.52; in [2], 1.24; in [3] it was 0.398; in [4] it was 0.801; in [5] it was 1.33; in assay [6] it was 1.06. In addition, the composite z-score in the assay on Lefty1 is 0.4; in [8] it was 1.13; in assay [10], 0.818; in [14], 0.947; in assay [15] it was 0.0676; in the assay with Torsin-1A (Homo sapiens) [16], 0.0702. Moreover, the composite z-score with Torsin-1A (Homo sapiens) [17] turned out to be 0.76; in [18], 0.636. Besides, the z-score in [7] is -0.254; in [9] it was -0.757 (inactive); in assay [11], -4.42 (inactive); in assay [12], 0.001 (inactive); in assay [13], -0.298 (inactive).
As for `CCCC/C=C/[C@H]([C@@H](O)Cc1ccccc1)N(CC#Cc1ccccc1)Cc1ccccc1Br`, the composite z-score is 0.0428 in [1]; -0.462 in assay [2]; -0.219 in assay [3]; -0.986 in [4]; -1.59 in assay [5]; -1.37 in [6]. For the same compound, the composite z-score with Lefty1 was -1.84; in [8] it was -0.788; in assay [10] it was -0.238; in [14], -0.951; in assay [15], -0.302; with Torsin-1A (Homo sapiens) [16], -0.335. Also, the figures for the composite z-score (with Torsin-1A (Homo sapiens) [17]; in assay [18]) were -0.242 and -1.29, respectively. In addition, the z-score is 1.03 in assay [7]; -1.12 (inactive) in assay [9]; -0.677 (inactive) in [11]; -0.0534 (inactive) in assay [12]; -0.967 (inactive) in assay [13].
With `C=CCNC(=O)[C@@H]1[C@H]2C(=O)O[C@H](c3ccccc3)[C@H](c3ccccc3)N2[C@H](c2ccc(OCCO)cc2)[C@@]12C(=O)N(C(=O)OCCOC)c1ccc(C#CC3(O)CCCCCC3)cc12`, the composite z-score in assay [1] amounted to 0.166; in [2], 1.2; in assay [3], 0.262; in assay [4], 0.827; in assay [5] it was 1.18; in assay [6] it was 0.833. The composite z-score in the assay with Lefty1 is 0.326; in assay [8], 1.15; in [10], 0.281; in assay [14], 0.788; in [15], 0.167; in the assay with Torsin-1A (Homo sapiens) [16], 0.42. The composite z-score in the assay with Torsin-1A (Homo sapiens) [17] came to 0.469; in assay [18], 1.1. Besides, the z-score in [7] was -1; in assay [9], -2.35 (inactive); in [11], -6.19 (inactive); in assay [12], -0.87 (inactive); in [13], -1.59 (inactive).
Take `CC(C)CN1C(=O)[C@@]2(Cc3ccccc31)c1ccccc1C(=O)N(C1CCCCC1)[C@H]2c1ccc(CO)cc1`: the composite z-score in assay [1] is -1.34; in assay [2], -1.05; in assay [3], -0.133; in assay [4] it was -1.04; in assay [5], -0.447; in [6], -0.914. Further, the composite z-score is -1.28 in the assay with Lefty1; -1.14 in [8]; -0.194 in assay [10]; -1.12 in [14]; -0.208 in assay [15]; -0.475 with Torsin-1A (Homo sapiens) [16]. The composite z-score was -0.488 in the assay with Torsin-1A (Homo sapiens) [17] and -0.264 in assay [18]. Besides, the z-score in assay [7] is -0.269; in [9] it was -0.275 (inactive); in assay [11], -2.02 (inactive); in assay [12] it was -0.152 (inactive); in [13], -0.876 (inactive).
